High-throughput results (PubChem)
A selection: hits, their analogues and other compounds. The true share with any hit is near 10%.
G9a block = inhibitors of human histone lysine methyltransferase G9a; G9a H3K9 monomethylation, AlphaScreen, 2 h; Potency, µM (top dose mostly 102 µM), for inactives: top-dose activity, negative = inhibition, usual class: inhibitors; 8.8% of 350,000 active; AID 504332; note: potency is the fitted concentration of half-maximal effect; % is set by controls: 0 for no effect and ±100 for the full control effect; nearly all actives have a fitted effect of over 75% in size
Target sequence (Q96KQ7 913-1193 limits assumed): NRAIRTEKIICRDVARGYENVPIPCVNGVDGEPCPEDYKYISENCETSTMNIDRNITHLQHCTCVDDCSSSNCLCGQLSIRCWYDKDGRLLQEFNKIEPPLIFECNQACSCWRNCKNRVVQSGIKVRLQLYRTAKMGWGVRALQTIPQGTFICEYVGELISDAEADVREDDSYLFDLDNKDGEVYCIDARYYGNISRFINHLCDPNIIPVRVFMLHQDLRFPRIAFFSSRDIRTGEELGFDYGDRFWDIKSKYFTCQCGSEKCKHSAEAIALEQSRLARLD
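Using a bead-based AlphaScreen, monomethylated H3K9 product from 2 h room-temperature reactions (G9a 20 nM, peptide 500 nM, SAM 20 uM) was detected with 0.5 ug/mL rabbit anti-H3K9me1 antibody.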
CtBP-E1A inh = blocks the CtBP interaction with E1A | AlphaScreen GST-E1A/His-CtBP binding, 1536-well; active compounds read low | activity change, % (no concentration beside the values) | 0.49% of 340,000 active; in the data active = activity change below about -65%; inconclusive = mostly about -30% to -63%; note: % is set by controls: 0 for no effect and ±100 for the full control effect
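Homogeneous bead-based format: GST-tagged E1A captured on glutathione donor beads, His-tagged CtBP on nickel acceptor beads; compounds precede bead addition by 2 h at 37 °C.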
BAZ2B block = BAZ2B (human) inhibition. Q9UIF8. AlphaScreen BAZ2B-H3K14Ac peptide displacement. Potency, µM (top dose mostly 114 µM), for inactives: top-dose activity change, negative = inhibition, actives largely listed as inhibitors. 4.4% of 360,000 active. AID 504333; note: potency is the fitted concentration of half-maximal effect; % is set by controls: 0 for no effect and ±100 for the full control effect; nearly all actives have a fitted effect of over 60% in size
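Protein-peptide AlphaScreen: BAZ2B 50 nM, b-H3K14Ac 50 nM, 1x PBS pH 7.4 + 0.01% Tween-20. Preincubation 30 min RT; cpd 30 min RT (top 110 uM); beads 20 min RT, light-protected.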
Six1-Eya2 inh = blocks human Six1 binding to Eya2; activity change, % (no concentration beside the values); AlphaScreen GST-Six1/His-Eya2 binding, biochemical; active compounds read low; 0.56% of 360,000 active; Q15475+O00167; in the data active = activity change below about -65%; inconclusive = mostly about -30% to -63%; note: % is set by controls: 0 for no effect and ±100 for the full control effect
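Compounds are tested against tagged Six1 and Eya2 proteins bridged by glutathione donor and nickel acceptor beads; after a one-hour incubation at 37 °C without light, AlphaScreen emission is recorded.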
JMJD2A Tudor = inhibitors of human JMJD2A Tudor domain. O75164. AlphaScreen JMJD2A-Tudor / H3K4me3 peptide binding. Potency, µM (doses to about 114 µM), inactives show at the highest dose activity change, negative = inhibition, actives largely listed as inhibitors. AID 504339. 4.4% of 390,000 active; note: potency is the fitted concentration of half-maximal effect; % is set by controls: 0 for no effect and ±100 for the full control effect; nearly all actives have a fitted effect of over 50% in size
HP1b binding inh = blocks HP1-beta chromodomain binding to methylated histone tails; P83916; AlphaScreen HP1-beta / biotin-H3K9me3 peptide binding; Potency, µM (highest dose often 114 µM), for the others: at the highest dose activity change, negative = inhibition, hits mostly inhibitors; 0.56% of 390,000 active; AID 540317; note: potency is the fitted concentration of half-maximal effect; nearly all actives have a fitted effect of over 70% in size
Target sequence (P83916 whole entry, looked up): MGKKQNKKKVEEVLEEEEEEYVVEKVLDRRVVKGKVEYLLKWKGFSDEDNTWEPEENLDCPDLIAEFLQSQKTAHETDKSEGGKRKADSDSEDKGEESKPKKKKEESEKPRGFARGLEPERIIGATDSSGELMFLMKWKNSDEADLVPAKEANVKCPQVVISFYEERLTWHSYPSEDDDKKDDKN
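HP1-beta protein (50 nM final) preincubated 30 min at room temperature with biotinylated H3(1-18)K9me3 peptide (50 nM) in PBS pH 7.4, 0.01% Tween-20, then compound added for 30 min. AlphaScreen streptavidin donor/nickel chelate acceptor beads (10 ug/mL final), 30 min dark, luminescence read.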
* = called active by the depositor; ? = inconclusive; / = no result given; [ ] = dose if it differs, or a comment. Unless noted, calls come from the whole dose curve; as a rule, active = well fitted inhibition curve with a large enough effect; inconclusive = small, poorly fitted or top-dose-only effect; inactive = no such curve, though single readings can be large or run the other way.

SMILES | G9a block | CtBP-E1A inh | BAZ2B block | Six1-Eya2 inh | JMJD2A Tudor | HP1b binding inh
NC(=O)c1c(NC(=O)CSc2nnc(Cc3ccccc3)n2Cc2ccco2)sc2c1CCC2 | 40µM* | 1 | -35% | -3 | ? | -19%
O=C(NCC1CCCCC1)c1ccc(=O)[nH]c1 | 45µM* | -3 | -3% | -4 | -3% | 0%
CCn1cc(C(=O)OCC(=O)Nc2ccc(C)c(Cl)c2)c(=O)c2ccc(C)nc21 | -11%[59 µM] | / | 5% | / | -18% | -2%
Cc1ccnc(NC(c2ccsc2)c2ccc3ccc(C)nc3c2O)c1 (stereo not drawn) | -152%[59 µM] | -4 | ? | -18 | ? | ?
Cc1cc(S(=O)(=O)Nc2cccc(C(=O)O)c2)c(C)c(S(=O)(=O)c2ccccc2)c1 | 0%[59 µM] | / | 4% | / | -11% | 45%
O=C(c1ccc2c(c1)N(Cc1ccc(F)cc1)C(=O)c1ccccc1S2(=O)=O)N1CCN(Cc2ccccc2)CC1 | -27%[59 µM] | / | -25% | / | -22% | 10%
C=CCOc1cccc(C2/C(=C(/O)c3ccc(Cl)cc3)C(=O)C(=O)N2CCN2CCOCC2)c1 (stereo not drawn) | 18µM* | -1 | -7% | -1 | -24%[57.1 µM] | ?
COc1ccc(N2CCN(CCCNC(=O)c3nnc(Cc4ccc(F)cc4)o3)CC2)cc1 | -51%[59 µM] | / | 35µM* | / | -8% | 7%
CC1=NN(C(=S)Nc2ccccc2)C(C)(C)C1 | 32µM* | 0 | 11% | 5 | -3% | 23%
CCN(Cc1ccccc1)C1CCN(Cc2ccccc2)CC1 | 71µM* | 5 | -24% | -5 | -6% | 29%
Cc1ccc(C)c(N2CCN(CCCNC(=O)Cn3c(-c4cccs4)cc4ccccc43)CC2)c1 | ? | / | 35µM* | / | ? | 16%
COc1ccccc1NC(=O)CCC(=O)c1ccc(-c2ccccc2)cc1 | -10%[59 µM] | 12 | 5% | 2 | 25µM* | -10%
COc1ccc(Nc2nc(NCc3ccco3)nc(N/N=C/c3ccccc3)n2)cc1 | ? | -16 | 79µM* | -23 | ? | 4%
Cc1ccc2oc(=O)n(CCCOc3ccc(Cl)cc3)c2c1 | 150%[59 µM] | / | 200% | / | 70% | 121%
COc1ccc(C)cc1-n1c(SCC(=O)NCc2ccco2)nc2c([nH]c3ccccc32)c1=O | 0%[59 µM] | / | -35% | / | -27% | -2%[57 µM]
Cc1oc(C)c2c(=O)ccc3c(c12)OC(N)=C(C#N)C3c1ccccc1 (stereo not drawn) | 8.9µM* | -13 | ? | -16 | -35% | -23%
Cc1ccccc1C(=O)NNC(=S)NC(=O)c1cccnc1 | 6.3µM* | / | -3% | -7 | -27% | -2%
O=C(CCl)Nc1ccc(N=Nc2ccccc2)cc1 | ? | / | 40µM* | -8 | ? | 1%
CCc1ccc(S(=O)(=O)c2cn(CC(=O)Nc3ccc(C)cc3)c3ccccc3c2=O)cc1 | -23%[59 µM] | / | -13% | / | -19% | 30%
Cc1ccc(OCCN2C(=O)S/C(=C\c3ccc(C)o3)C2=O)cc1 | 32µM* | -2 | ? | -3 | -11% | 10%
CCC(=O)Nc1c2c(nn1-c1ccccc1)CSC2 | 8% | / | -12%[57.1 µM] | 6 | -1% | 40%
O=C(NC(=S)Nc1cccnc1)c1ccccc1 | 79µM* | -4 | 4% | 2 | 11% | 3%
Cc1ccc(-c2cn3c(n2)sc2cc(C(=O)NCc4cccs4)ccc23)cc1 | -8%[59 µM] | / | -8% | / | -16% | 33%
CN1CCN(CC(=O)N/N=C\c2c[nH]c3ccccc23)CC1 | 16µM* | / | -34% | / | / | /
S=c1[nH]nc(-c2ccc(Cl)cc2)n1/N=C/C=C/c1ccco1 | / | -6 | ? | -15 | 56µM* | ?
SMILES | G9a block | CtBP-E1A inh | BAZ2B block | Six1-Eya2 inh | JMJD2A Tudor | HP1b binding inh
CCNc1ncc2nc(-c3ccccc3)c(=O)n(-c3ccc(OC)cc3)c2n1 | 4%[12.7 µM] | / | / | / | / | /
CCOC(=O)c1ccc(N2CSC3=C(C#N)C(c4ccc(OC)cc4OC)CC(=O)N3C2)cc1 (stereo not drawn) | 13µM* | -9 | 50µM* | 1 | -30% | 34%
O=C(Cc1cn2ccsc2n1)NCc1ccccc1 | -35%[59 µM] | 8 | 79µM* | 0 | -34% | 32%
Cc1cccc(NC(=O)CSc2nnc(CNC(=O)c3ccco3)o2)c1 | 11µM* | 4 | -11% | 0 | -2% | 55%
O=C(O)c1cccc(NS(=O)(=O)c2ccc(-c3ccc(S(=O)(=O)Nc4cccc(C(=O)O)c4)cc3)cc2)c1 | 50µM* | / | -13% | -9 | -27% | 24%
COC(=O)c1ccc(NC(=S)NC(=O)c2cccnc2)cc1 | / | 7 | -13% | 3 | -3% | 19%
Cc1ccc2[nH]c(C)c(CCNC(=O)C3CCCCC3C(=O)OCC(F)(F)F)c2c1 (stereo not drawn) | -43%[59 µM] | -8 | ? | -15 | 71µM* | -21%
CCc1cc(-c2[nH]ncc2-c2ccc3c(c2)OCO3)c(O)cc1O | ? | 7 | 32µM* | -17 | 32µM* | ?
O=[N+]([O-])c1cc([N+](=O)[O-])c2oc(-c3ccccc3)c(Br)c2c1O | 50µM* | -7 | 35µM* | -19 | 45µM* | ?
O=C(CCc1ccccc1)NCC(c1ccco1)N1CCc2ccccc21 (stereo not drawn) | 18%[0.501 µM] | -8 | ? | -18 | ? | ?
COc1cc2c(cc1OC)CN(C(=O)c1ccc([N+](=O)[O-])o1)CC2 | 56µM* | 0 | -31% | 0 | -27% | -4%
CCSc1nnc(-c2ccc(S(=O)(=O)N3CCOCC3)cc2)n1C | -2% | -11 | -13% | ? | ? | 63%
Cc1cc(N2CCCC2)nc(-c2ccccc2O)n1 | -29% | 9 | -16% | 1 | 22% | 39%
CCC(CC)=NNc1ccc([N+](=O)[O-])cc1[N+](=O)[O-] | 9% | -6 | ? | -11 | -17% | 24%
CC(C)c1ccc(S(=O)(=O)c2cn(CC(=O)Nc3ccc(F)cc3)c3ccccc3c2=O)cc1 | 7%[59 µM] | / | 3% | / | 1% | 37%
CCOc1ccc(CN2CCN(Cc3ccc4c(c3)c3ccccc3n4CC)CC2)cc1 | 4.5µM* | / | 10µM* | / | 22µM* | ?
C#C[C@@]1(O)CC[C@@H]2[C@H]3CCC4=C/C(=N\O)CC[C@H]4[C@@H]3CC[C@]21CC | -4%[12.7 µM] | / | / | / | / | /
CC[C@@H](C)[C@@H](CO[C@@H](Cc1ccccc1)C(=O)N[C@@H](CCS(C)(=O)=O)C(=O)OC(C)C)NC[C@@H](N)CS | 22µM* | / | / | / | / | /
CCN1CCN(c2ccc(S(=O)(=O)N3CCOCC3)cc2NC(=O)c2ccc(C)c(C)c2)CC1 | 6%[2.33 µM] | 13 | 4% | 4 | -10% | 20%
COC(=O)c1ccc2nc(NC(=O)CN3C(=O)CCC3=O)sc2c1 | -7%[2.33 µM] | 7 | 56µM* | 1 | -21%[11.4 µM] | -6%
N#CC(C#N)=C1SC(=Nc2ccccc2)C(=Nc2ccccc2)N1c1ccccc1 | / | 34 | / | 12 | ? | ?
COc1ccc(S(=O)(=O)N(Cc2ccc(OC)c(OC)c2)Cc2ccco2)cc1 | 50µM* | 1 | ? | -14 | -12% | 9%
